Source: PubChem BioAssay
Only some compounds are listed: those with a hit (about 2.8% of all), similar ones and a draw of the others.
HSP90 refold inh: HSP90 inhibitors, primary screen, cell lysate, luminescence | Heat shock protein HSP 90 (rabbit reticulocyte lysate; luciferase refolding) | Rabbit reticulocyte lysate, luciferase refolding luminescence, 3 h | inhibition, % at 5.6 µM | actives 0.91% (n = 290,000) | AID 1789, 2009;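 active means inhibition above the screen-wide mean plus 3 SD, computed separately per campaign, cut at about 16% in these data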;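 further: 0% = DMSO wells and 100% = 60 µM geldanamycin wells; inhibitors lower the luminescence because luciferase stays unfolded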
SENP7 block: SENP7 protease inhibitors, primary screen, biochemical, luminescence, uHTS; Sentrin-specific protease 7 (Homo sapiens), Q9BQF6; recombinant SENP7, Z-RLRGG-aminoluciferin luminescence, 40 min; inhibition, % at 5 µM; actives 1.5% (n = 330,000); AID 434973, 2010;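 active means inhibition above about 50% at the single test dose, limit read from the data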;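 further: plate controls were DMSO with enzyme for no effect and no enzyme buffer wells for full effect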
Target sequence (Q9BQF6 706-1050 limits assumed): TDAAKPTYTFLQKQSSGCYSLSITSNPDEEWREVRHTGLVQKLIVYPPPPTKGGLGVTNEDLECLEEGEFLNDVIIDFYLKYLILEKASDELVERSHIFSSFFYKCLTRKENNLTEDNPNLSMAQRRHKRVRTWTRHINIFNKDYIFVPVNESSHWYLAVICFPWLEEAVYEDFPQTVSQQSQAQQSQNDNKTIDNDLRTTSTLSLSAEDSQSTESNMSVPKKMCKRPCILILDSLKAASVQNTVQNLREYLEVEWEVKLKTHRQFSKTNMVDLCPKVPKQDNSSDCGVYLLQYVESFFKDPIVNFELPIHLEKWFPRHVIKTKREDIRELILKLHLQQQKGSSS
SENP8 block-1: SENP8 protease inhibitors, primary screen, biochemical, luminescence; purified SENP8, Z-RLRGG-aminoluciferin cleavage; Sentrin-specific protease 8 (Homo sapiens), Q96LD8; actives 1.2% (n = 330,000); inhibition, % at 10 µM; in the data active means inhibition above about 50%
Target sequence (Q96LD8 whole entry, looked up): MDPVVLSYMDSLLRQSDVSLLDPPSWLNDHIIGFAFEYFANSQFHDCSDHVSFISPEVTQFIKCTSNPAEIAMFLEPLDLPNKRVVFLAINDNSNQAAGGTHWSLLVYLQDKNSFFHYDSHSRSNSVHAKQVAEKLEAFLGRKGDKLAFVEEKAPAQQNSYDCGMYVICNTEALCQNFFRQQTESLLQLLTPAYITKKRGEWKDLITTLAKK
SENP8 block-2: human SENP8 protease inhibitors, primary screen, biochemical, fluorescence, Nedd8 protein substrate, uHTS; Sentrin-specific protease 8 (Homo sapiens), Q96LD8; recombinant SENP8; inhibition, % at 20 µM; actives 0.64% (n = 360,000); in the data active means inhibition mostly above about 40%, no sharp cut-off; inactive means mostly below about 27%
Platelet DG rel: inhibitors of platelet dense granule secretion, primary screen, cell-based, MLPCN, human platelets. human platelet-rich plasma, SFLLRN dense granule ATP release, luminescence. inhibition, %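 (compounds screened at 7.5 µM in platelet-rich plasma)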. actives 0.22% (n = 300,000). AID 1663, 2009;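 active means mean replicate score, as percent of positive control, at or above 50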
SENP6 inh: SENP6 protease inhibitors, primary screen, biochemical, luminescence, uHTS | inhibition, % at 10 µM | Sentrin-specific protease 6 (Homo sapiens), Q9GZR1 | Recombinant SENP6 catalytic domain, aminoluciferin luminescence | AID 2599, 2010 | actives 1.8% (n = 330,000);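 active means inhibition above about 50% at the single tested dose, limit read from the data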;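 further: plate controls were DMSO wells with enzyme for no effect and DMSO wells lacking enzyme for full effect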
Active calls of the source: *; nt = no result shown.

SMILES | HSP90 refold inh | SENP7 block | SENP8 block-1 | SENP8 block-2 | Platelet DG rel | SENP6 inh
CCn1c2c(c3cc(Cl)ccc31)CCCC2=O | 64* | -14 | -11 | -178 | -27 | -4
COc1ccc(CNC(=O)N2CCc3ccccc3C2)cc1Cl | 16* | 4 | -2 | 26 | 1 | -6
O=C(CCCN1C(=O)/C(=C/c2ccccc2Cl)SC1=S)NNC(=O)c1ccc(Cl)cc1Cl | 3 | -4 | -5 | 20 | 53* | -15
COc1cc(/C=N/NS(=O)(=O)c2ccc(C)c([N+](=O)[O-])c2)cc([N+](=O)[O-])c1O | 2 | -4 | 3 | 41* | 5 | 1
COc1ccc2oc(C(=O)OC/C(O)=C(\C#N)c3nc4ccccc4[nH]3)c(C)c2c1 | 3 | 5 | 3 | -99 | 13 | 6
CN(C(=O)c1cc(S(=O)(=O)N2CCc3ccccc32)cn1C)C1CCCCC1 | 3 | -12 | -16 | 4 | 58* | -6
CC(=O)OCCN(C)c1cc(SC(C)C)c2nonc2c1[N+](=O)[O-] | 2 | 2 | 0 | 1 | -8 | 4
O=C1C2C(C(=O)N1/N=C/c1cc([N+](=O)[O-])c(O)cc1O)C1C=CC2C12CC2 (stereo unspecified) | 2 | -2 | 1 | 15 | 2 | 3
CN(C)c1ccc(/C=N/N2CCN(c3ccccn3)CC2)cc1 | -4 | 78* | 62* | 11 | 21 | 74*
CC1CCCCN1C(=O)CCS(=O)(=O)c1cccc2nonc12 (stereo unspecified) | 0 | 13 | 5 | 10 | 4 | 17
Clc1c(CSc2nc3ccccc3o2)nc2ccccn12 | 8 | 37 | 19 | 4 | nt | 52*
CCCC[n+]1ccn(C2=C([O-])c3ccccc3C(=O)/C2=N\S(=O)(=O)c2ccc(Br)cc2)c1 | 1 | 22 | -1 | 74* | -4 | 49
CCCCNC(=S)N(CCN(CC)CC)Cc1cc2cc3c(cc2[nH]c1=O)OCO3 | 1 | 11 | -5 | -329 | 0 | -10
CC1=C(C(=O)Nc2ccc(C(=O)NCCCN3CCCCC3C)cc2)SCCO1 (stereo unspecified) | nt | nt | nt | 13 | nt | nt
O=C(Nc1ccc(Cl)cc1)Nc1ccc(Cl)c(Cl)c1 | nt | -5 | 4 | nt | nt | -1
COc1cccc(CNC(=O)c2nnn(CC(=O)Nc3cccc(C)c3)c2N)c1 | -3 | 2 | -7 | 16 | -12 | -6
CN1C(=O)C(N=Nc2ccccc2C(=O)O)N(C)C1=S (stereo unspecified) | -2 | 22 | 86* | 13 | -2 | 89*
O=[N+]([O-])c1ccc(/C=N/n2c(CO)nc3ccccc32)s1 | 3 | 28 | 5 | 53* | 3 | 27
Cc1cccc(Oc2nc3ccccn3c(=O)c2/C=C(\C#N)C(=O)NC2CCS(=O)(=O)C2)c1C (stereo unspecified) | 11 | -3 | 0 | -305 | 57* | 12
CCCOc1ccc(CNC(=O)c2ccc3c(c2)N(CC)CCS3)cc1 | 4 | -9 | -12 | -444 | 96* | -23
N#Cc1c(N)nc(N)nc1Nc1ccc(Br)cc1 | 0 | 36 | 22 | 12 | 0 | 60*
CC(=O)Nc1ccc(-c2cc3ccccc3o2)cc1 | 6 | 51* | 10 | -253 | -10 | 49
O=C(O)C(S)C(S)C(=O)O (stereo unspecified) | nt | nt | nt | 49* | -1 | nt
COc1ccc(NC(=O)CSc2nc3ccsc3c(=O)n2CCC(=O)O)cc1 | nt | nt | nt | 22 | nt | nt
O=C(NNC(=O)c1cnccn1)c1cccc([N+](=O)[O-])c1 | -3 | 10 | -7 | 20 | -6 | 3
SMILES | HSP90 refold inh | SENP7 block | SENP8 block-1 | SENP8 block-2 | Platelet DG rel | SENP6 inh
COc1ccc(CNC(=O)N[C@H](C(=O)O)C(C)C)cc1OC | -2 | 8 | 3 | 9 | -1 | -2
Cc1[nH]c2c(C)cccc2c1CCNC(=O)c1ccc2c(c1[N+](=O)[O-])C(=O)c1ccccc1C2=O | 0 | 6 | 7 | 43* | 2 | -3
CCOC(=O)C1(C)CCCN(C(=O)c2ccc(C)c(F)c2)C1 (stereo unspecified) | nt | nt | nt | 17 | nt | nt
Cc1oc2c(c1C(=O)NCc1cccnc1)C(=O)c1ccccc1C2=O | 16* | 74* | 49 | nt | -15 | 84*
OCCN1CCN(CC(O)COc2ccc(Cl)cc2)CC1 (stereo unspecified) | -2 | 2 | -1 | 36 | 50* | -5
O=C(c1ccccc1)c1ccc(CN2C(=O)c3ccccc3C2=O)o1 | -2 | 10 | 2 | 12 | -2 | -27
COCCn1c(C)cc(C(=O)COC(=O)c2ccc3ncsc3c2)c1C | 3 | 4 | -1 | 6 | 6 | -1
O=C(CSc1nnc2ccccn12)Nc1cccc(-c2nc3ccccc3s2)c1 | -1 | 63* | -2 | -127 | -3 | 15
CCn1c(=O)n(-c2ccc(Cl)cc2)c(=O)c2c3c(sc21)COC(C)(C)C3 | -6 | 7 | -3 | 26 | 4 | 5
O=C(c1ccc2nc(N3CCCCC3)sc2c1)N1CCN(Cc2ccc3c(c2)OCO3)CC1 | 31* | 2 | -2 | -2 | -10 | -7
COc1ccc(Cl)cc1NC(=O)CSc1nc2[nH]ncc2c(=O)[nH]1 | nt | nt | nt | 2 | nt | nt
CCOc1ccc(/C=C2/SC(=S)N(n3c(C)ccc3C)C2=O)cc1 | 1 | -7 | -4 | 41* | 16 | 2
CCn1c(CNC(=O)c2ccco2)nnc1SCC(=O)Nc1cc(F)ccc1C | 3 | -6 | 0 | 14 | -3 | -10
CN(C)CCN(Cc1ccccc1)S(=O)(=O)c1ccc(-c2ccc(=O)[nH]n2)s1 | -3 | 1 | -6 | 2 | 51* | -5
COC(=O)CCCn1cc(CN2CC(N3CCN(Cc4cccc(C)c4)CC3)CS2(=O)=O)nn1 (stereo unspecified) | nt | nt | nt | 23 | nt | nt
CCOc1ccc(S(=O)(=O)Nc2cc(SCC(=O)O)c(O)c3ccccc23)cc1 | 4 | nt | nt | 46* | -1 | nt
COC(=O)c1sc(NC(=O)c2c(C)noc2C)nc1C | 4 | 45 | 13 | -48 | 53* | 22
O=C(Nc1ccc(S(=O)(=O)N2CCCCC2)cc1)c1ccc(CN2CCc3ccccc3C2)cc1 | 3 | -6 | 1 | 53* | -1 | 3
CCN1CCN(c2cc(N3CCN(C(=O)c4ccco4)CC3)c3c4c(onc24)-c2ccccc2C3=O)CC1 | -2 | 3 | 3 | 68* | 2 | 10
COC(=O)c1ccc(NC(=O)C2CCCN2S(=O)(=O)c2ccc(C)cc2)cc1 (stereo unspecified) | -4 | 1 | -10 | -4 | 2 | 19
COc1ccc(C)c2sc(=NC(=O)c3ccc(C(C)=O)cc3)n(C)c12 | 5 | 97* | 82* | -305 | 7 | 89*
Cc1cccc(OCC(=O)NCCCNC(=O)c2ccco2)c1 | 4 | -6 | 3 | 4 | 4 | 4
COc1ccc(C2C(C(C)=O)=C(O)C(=O)N2c2cccnc2)c(OC)c1 (stereo unspecified) | 3 | 11 | 3 | 3 | -9 | 6
